High-throughput results: PubChem, several laboratories
An excerpt weighted towards active compounds, which were near 4.1% of everything screened.
TWEAK-Fn14 inh = inhibitors of TWEAK-Fn14 interaction signaling; TWEAK-stimulated Fn14 reporter cells, luciferase luminescence, 8 h; inhibition, % at 10 µM; 360,000 tested, 2% active; AID 1159606; in the data active = inhibition above about 50%
Shn3 3UTR inh = Schnurri-3 reporter inhibition in Clone20 osteoblasts. inhibition, % at 12.5 µM. Clone20 osteoblast Shn3 3'UTR firefly luciferase, 24 h. 360,000 tested, 0.52% active;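 active = mean inhibition of at least 75% with every replicate also reaching 75%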
Peg3 promoter = inhibitors of Peg3 promoter. HeLa PEG-Prom luciferase reporter, luminescence, overnight. inhibition, % at 20 µM. 360,000 tested, 1.7% active. AID 588405;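 active = inhibition of at least 50% at 20 µM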
TROY NFkB inh = TROY signaling inhibition; Q293 LMP1-TROYcd NF-kB luciferase reporter, 4 h; 360,000 tested, 0.98% active; inhibition, % at 10 µM; AID 1347056;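 active = compounds whose plate-normalised and pattern-corrected inhibition of the luciferase reporter signal at the single screening dose is 50% or more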
TRPM1 prom inh = MITF TRPM1 promoter inhibition in SK-MEL-5 cells. SK-MEL-5 TRPM1 promoter luciferase, 24 h. inhibition, % at 12.5 µM. 330,000 tested, 0.83% active. AID 488899;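 active = mean inhibition across replicates of 60% or more, whatever share of single replicates reaches that level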
LMP1 NFkB inh = inhibitors of Epstein-Barr LMP1-induced NF-kappaB reporter; LMP1-induced NF-kappaB luciferase reporter cells, luminescence; inhibition, % at 12.5 µM; 350,000 tested, 0.69% active; AID 504558; in the data active = inhibition above about 41%
Each line names hits and unclear results; the compound was inactive in the other large screens.

c1ccc(-c2nn(-c3ccccc3)[n+](-c3ccccc3)n2)cc1	TRPM1 prom inh 62
COc1ccc(C(=O)OCC(=O)c2c[nH]c3ccccc23)cc1OC	LMP1 NFkB inh 67
Cc1ccc(NC(=O)c2cnn(-c3ccccc3)c2C)cc1	TWEAK-Fn14 inh 64
CCOC(=O)c1cn[nH]c1NC(=S)Nc1ccc(OC)cc1	TWEAK-Fn14 inh 76, TROY NFkB inh 62 (no result: Shn3 3UTR inh)
CCN(c1ccccc1)S(=O)(=O)c1ccc(Cl)c(NC(=O)COC(=O)c2ccc[nH]c2=O)c1	none
COc1ccc(N2CC(C(=O)Nc3ccncc3)CC2=O)cc1 (centres undefined)	none
O=S(=O)(N(Cc1ccccc1)[C@H](CO)Cc1ccccc1)N(Cc1ccccc1)[C@H](CO)Cc1ccccc1	none
O=C(c1ccccc1F)N1CCCC(C(=O)N2CCc3ccccc3C2)C1 (centres undefined)	none
Cc1cc(C)cc(CC(Cc2nc3ccccc3[nH]2)c2nc3ccccc3[nH]2)c1 (centres undefined)	TWEAK-Fn14 inh 55.5, TROY NFkB inh 51.6
COC(=O)c1ccc2c(=O)n(CCCCCC(=O)N3CCN(c4ccc(F)cc4)CC3)c(=O)[nH]c2c1	TWEAK-Fn14 inh 56, Peg3 promoter 90, TROY NFkB inh 60
Nc1c(N(CCC2=CCCCC2)C(=O)COc2ccc([N+](=O)[O-])cc2)c(=O)[nH]c(=O)n1Cc1ccccc1	Peg3 promoter 84
Cc1nc2ccccc2c(=O)n1-c1cccc(NC(=O)c2cccs2)c1	none
CCn1c(SCC(=O)NCc2ccco2)nc2ccccc2c1=O	none
CCNS(=O)(=O)c1ccc(NC(=O)Cn2nc(C(F)(F)F)cc2C)cc1	TWEAK-Fn14 inh 87 (no result: TROY NFkB inh)
Cc1ccc(NC(=O)c2ccccc2NS(=O)(=O)c2ccc(Cl)s2)cc1	TWEAK-Fn14 inh 58
CC(=O)c1c(C(C)=O)c(C)n(-c2cccc([N+](=O)[O-])c2)c1C	none
Nc1nnc(SCc2ccc(Cl)cc2)s1	TWEAK-Fn14 inh 68 (no result: TROY NFkB inh)
O=c1/c(=C\c2cccn2-c2ccccc2)sc2nc3ccccc3n12	TWEAK-Fn14 inh 61.4
CC(=O)Nc1ccc(NC(=O)c2ccc(S(=O)(=O)N(C)c3ccccc3)cc2)cc1	none
O=C1OC(Nc2nc3ccccc3s2)c2ccccc21 (centres undefined)	none
O=C(NCCC1=CCCCC1)c1cc(-c2ccccn2)nc2ccccc12	none
CCc1nnc(NC(=O)c2ccc(Cl)c(S(=O)(=O)N3CCc4ccccc43)c2)s1	TROY NFkB inh 61
C=CCNc1nc2c(c(=O)n(C)c(=O)n2C)n1CCCCCC	Shn3 3UTR inh 87.6
CCOC(=O)c1c[nH]c(=S)n(-c2ccccc2)c1=O	none
CC(C)(C)n1ncc2c(=O)n(CC(=O)NCc3ccccc3)cnc21	TWEAK-Fn14 inh 84
COc1cccc(CNC(=O)CCS(=O)(=O)c2cc3c(cc2C)NC(=O)CO3)c1	none
CCCCOc1ccc(CSC(CC(=O)O)C(=O)O)cc1 (centres undefined)	TWEAK-Fn14 inh 69.7 (no result: TROY NFkB inh)
O=C(CCl)Nc1cc(-c2ccccc2)nn1-c1ccccc1	TRPM1 prom inh 67
COCCn1c(-c2ccc(OC)cc2)cnc1SCC(=O)Nc1ccc(OC)cc1OC	Peg3 promoter 64
N/C(=N\OC(=O)Cc1cccc2ccccc12)c1ccccn1	none
C=CC(=O)Nc1cccc(Oc2ccnc(Nc3ccc(N4CCN(C)CC4)cc3)n2)c1	Peg3 promoter 51.8
COc1ccc(Sc2ccc(-c3nc4cnccn4c3NC3CCCCC3)cc2OC)cc1	TWEAK-Fn14 inh 62, Peg3 promoter 63
Fc1ccc(NC(=S)NN=Cc2ccccc2Cl)cc1	none
CC(NC(=O)C(=O)NN=C1CCCC1)c1ccccc1 (centres undefined)	none
O=C(Nc1ccc(-c2ccc3nncn3n2)cc1)c1ccc(Br)o1	none
NC(N)=N/N=C/c1ccc(OCc2ccccc2Cl)cc1	Peg3 promoter 103
COc1ccc(OC)c(NC(=O)c2sc3ncnc(N4CCN(c5ccccn5)CC4)c3c2C)c1	none
CN1C(=O)C2(Oc3ccccc3C3CC(c4ccccc4)=NN32)c2ccccc21 (centres undefined)	TWEAK-Fn14 inh 81
